# Assay results: the supplement of paper PMC8728848
# About 410 targets per protein were measured; listed, in parts, are those with the strongest signals and a random draw of the rest.
# B1: RS-IIL (Ralstonia solanacearum) (protein)
# chain: AQQGVFTLPANTSFGVTAFANAANTQTIQVLVDNVVKATFTGSGTSDKLLGSQVLNSGSGAIKIQVSVNGKPSDLVSNQTILANKLNFAMVGSEDGTDNDYNDGIAVLNWPLG
# B2: exo-alpha-sialidase (Propionibacterium acnes), Q6A7G1 (protein)
# chain: GSHMSGRAPAPVAATTQPKLVTGDITSTDQSGTNLFFGKKIVRNARGAIMKVDRTWPAAVPAPLPDVRADSSTRMLLGPVVDLAVNEHPEGVFYRIPALATASNGDLLASYDLRPGSAGDAPNPNSIVQRRSRDNGRTWGPQTVIHAGTPGRRKVGYSDPSYLVDPATGRILNFHVKSYDRGFATSEVGTDPDDRHVLHAEVSTSTDNGHTWTHRDITREITSDPTTRTRFVASGQGIALLHGPHAGRLIAQMTVRNSVGQQAQSIYSDDHGITWHAGNPVGRMMDENKVVELSDGTLMLNSRDAARSGRRKVAYSQDGGLTWGPVKLVDDLIDPTNNAQIIRAYPNARAGSAKARILLFTNARNATERVNGTLSVSCDDGRTWVSHQTYMPGEVGYTTAAVQSDGALGVLWERDGIRYSTIPMGWLNSVCPLAPSGRPTSGKPTSGTSLPPTAT
# Columns and labels:
# Assay in all cases: glycan array binding signal (z-score within array); higher = stronger binding
# Conditions in all cases: glycan notation: IUPAC condensed, linker removed
# [1] = target: Fuc(a1-2)Gal(b1-3)GalNAc(b1-4)[Neu5Ac(a2-3)]Gal(b1-4)Glc
# Summary of the method: (§1)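 Glycan array data were curated from 3228 arrays in the Consortium for Functional Glycomics database and kept only where the protein sequence was available. Glycan names were converted to IUPAC-condensed notation, and columns mapping to the same glycan were averaged. The binding signal is a within-array Z-score, averaged across arrays of the same protein sequence at different concentrations or buffers and across linkers. Negative Z-scores can be read as non-binding.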
# [2] = target: Fuc(a1-2)[GalNAc(a1-3)]Gal(b1-4)[Fuc(a1-3)]GlcNAc
# Summary of the method: as §1
# [3] = target: Gal(b1-3)GlcNAc(b1-3)Gal(b1-4)GlcNAc
# Summary of the method: as §1
# [4] = target: Gal(b1-4)GlcNAc(b1-3)[Gal(b1-4)GlcNAc(b1-6)]GalNAc
# Summary of the method: as §1
# Gal3S6S(b1-4)GlcNAc6S = target: Gal3S6S(b1-4)GlcNAc6S
# Summary of the method: as §1
# Glc(a1-4)Glc = target: Glc(a1-4)Glc
# Summary of the method: as §1
# [5] = target: GlcNAc(b1-4)Gal(b1-4)GlcNAc
# Summary of the method: as §1
# [6] = target: Man(a1-2)Man(a1-2)Man(a1-3)Man
# Summary of the method: as §1
# [7] = target: Man(a1-2)Man(a1-2)Man(a1-6)[Man(a1-3)]Man
# Summary of the method: as §1
# [8] = target: Man(a1-2)Man(a1-3)[Man(a1-6)]Man(a1-6)[Man(a1-2)Man(a1-3)]Man(b1-4)GlcNAc(b1-4)GlcNAc
# Summary of the method: as §1
# [9] = target: Man(a1-3)[Man(a1-6)]Man(b1-4)GlcNAc(b1-4)GlcNAc
# Summary of the method: as §1
# [10] = target: Neu5Ac(a2-3)Gal(b1-4)[Fuc(a1-3)]GlcNAc(b1-3)Gal(b1-4)GlcNAc
# Summary of the method: as §1
# Neu5Ac(a2-8)Neu5Ac = target: Neu5Ac(a2-8)Neu5Ac
# Summary of the method: as §1
# Fuc(a1-2)Gal(b1-4)Glc = target: Fuc(a1-2)Gal(b1-4)Glc
# Summary of the method: as §1
# Fuc(a1-2)Gal(b1-4)Glc6S = target: Fuc(a1-2)Gal(b1-4)Glc6S
# Summary of the method: as §1
# [11] = target: Fuc(a1-2)[GalNAc(a1-3)]Gal(b1-3)GlcNAc
# Summary of the method: as §1
# [12] = target: Fuc(a1-3)[Gal(b1-4)]GlcNAc(b1-4)Gal(b1-4)[Fuc(a1-3)]GlcNAc
# Summary of the method: as §1
# Gal(a1-2)Gal = target: Gal(a1-2)Gal
# Summary of the method: as §1
# [13] = target: Gal(a1-3)Gal(b1-4)GlcNAc(b1-3)GalNAc
# Summary of the method: as §1
# Gal(a1-4)Gal(b1-4)Glc = target: Gal(a1-4)Gal(b1-4)Glc
# Summary of the method: as §1
# [14] = target: Gal(a1-4)Gal(b1-4)GlcNAc(b1-3)Gal(b1-4)Glc
# Summary of the method: as §1
# [15] = target: Gal(b1-3)GlcNAc(b1-3)Gal(b1-3)GlcNAc
# Summary of the method: as §1
# [16] = target: Gal(b1-4)GlcNAc(a1-6)Gal(b1-4)GlcNAc
# Summary of the method: as §1
# Gal3S(b1-3)GalNAc = target: Gal3S(b1-3)GalNAc
# Summary of the method: as §1
# Gal3S(b1-4)GlcNAc = target: Gal3S(b1-4)GlcNAc
# Summary of the method: as §1
# [17] = target: Neu5Ac(a2-3)Gal(b1-3)GalNAc
# Summary of the method: as §1
# [18] = target: Neu5Ac(a2-3)Gal(b1-3)GalNAc(b1-4)[Neu5Ac(a2-3)]Gal(b1-4)Glc
# Summary of the method: as §1
# [19] = target: Neu5Ac(a2-3)Gal(b1-3)GalNAc6S
# Summary of the method: as §1
# [20] = target: Neu5Ac(a2-3)Gal(b1-3)GlcNAc(b1-3)GalNAc
# Summary of the method: as §1
# [21] = target: Neu5Ac(a2-3)Gal(b1-3)[Fuc(a1-4)]GlcNAc(b1-3)Gal(b1-3)[Fuc(a1-4)]GlcNAc
# Summary of the method: as §1
# [22] = target: Neu5Ac(a2-3)Gal(b1-3)[Neu5Ac(a2-6)]GalNAc
# Summary of the method: as §1
# [23] = target: Neu5Ac(a2-3)Gal(b1-4)GlcNAc(b1-6)[Neu5Ac(a2-3)Gal(b1-3)]GalNAc
# Summary of the method: as §1
# [24] = target: Neu5Ac(a2-3)[Neu5Ac(a2-6)]GalNAc
# Summary of the method: as §1
# Neu5Ac(a2-6)GalNAc = target: Neu5Ac(a2-6)GalNAc
# Summary of the method: as §1
# [25] = target: Neu5Ac(a2-6)GlcNAc(b1-4)GlcNAc
# Summary of the method: as §1
# [26] = target: Neu5Gc(a2-3)Gal(b1-4)[Fuc(a1-3)]GlcNAc
# Summary of the method: as §1
Binder,glycan array binding signal (z-score) [1],glycan array binding signal (z-score) [2],glycan array binding signal (z-score) [3],glycan array binding signal (z-score) [4],glycan array binding signal (z-score) (Gal3S6S(b1-4)GlcNAc6S),glycan array binding signal (z-score) (Glc(a1-4)Glc),glycan array binding signal (z-score) [5],glycan array binding signal (z-score) [6],glycan array binding signal (z-score) [7],glycan array binding signal (z-score) [8],glycan array binding signal (z-score) [9],glycan array binding signal (z-score) [10],glycan array binding signal (z-score) (Neu5Ac(a2-8)Neu5Ac),glycan array binding signal (z-score) (Fuc(a1-2)Gal(b1-4)Glc),glycan array binding signal (z-score) (Fuc(a1-2)Gal(b1-4)Glc6S),glycan array binding signal (z-score) [11],glycan array binding signal (z-score) [12],glycan array binding signal (z-score) (Gal(a1-2)Gal),glycan array binding signal (z-score) [13],glycan array binding signal (z-score) (Gal(a1-4)Gal(b1-4)Glc),glycan array binding signal (z-score) [14],glycan array binding signal (z-score) [15],glycan array binding signal (z-score) [16],glycan array binding signal (z-score) (Gal3S(b1-3)GalNAc),glycan array binding signal (z-score) (Gal3S(b1-4)GlcNAc),glycan array binding signal (z-score) [17],glycan array binding signal (z-score) [18],glycan array binding signal (z-score) [19],glycan array binding signal (z-score) [20],glycan array binding signal (z-score) [21],glycan array binding signal (z-score) [22],glycan array binding signal (z-score) [23],glycan array binding signal (z-score) [24],glycan array binding signal (z-score) (Neu5Ac(a2-6)GalNAc),glycan array binding signal (z-score) [25],glycan array binding signal (z-score) [26]
B1,0.021,0.302,-0.381,-0.389,-0.385,-0.266,-0.389,4.58,5.58,4.71,4.76,-0.268,-0.388,,,,,,,,,,,,,,,,,,,,,,,
B2,-0.338,,,,,,,,,,,,,-0.361,-0.256,-0.343,-0.311,-0.331,-0.36,-0.366,-0.337,-0.354,-0.353,-0.343,-0.268,3.6,6.27,3.54,3.71,0.022,3.45,4.39,4.53,-0.072,3.52,-0.196
